Where “and” joins values, the source holds several entries; their conditions need not be identical. Equal values may be shown once. Inconclusive results are not listed. Calls of active or inactive are those of the source. Rule for the calls, unless noted: active = hit-call score of the fitted dose curve at least 0.9, where 1 is the maximum; inactive = score below 0.9.
Columns and labels:
[1] = target: Myc proto-oncogene protein (Homo sapiens) (UniProt P01106); assay: ATG_Myc_CIS: Attagene CIS-FACTORIAL HepG2 Assay for human Myelocytomatosis (Myc) Proto-Oncogene Transcription Factor (AID 2282990); settings: HepG2, Attagene cis-reporter transcription factor activity; actives raise or lower the signal
In short: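 HepG2, transient MRTU transfection (cis promoters, endogenous TFs); 24 h dosing; TriZol RNA → oligo(dT) RT → PCR → 6-FAM primer extension → HpaI cut → CE. Bidirectional fit vs DMSO.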

[2] = ATG_NRF2_ARE_CIS: Attagene CIS-FACTORIAL HepG2 Assay for human Nuclear Factor Erythroid 2 Related Factor 2 (NFR2) response to Antioxidant Response Elements (ARE) (AID 2282992); settings: HepG2 Attagene ARE/NRF2 reporter, transcription factor activity; actives raise or lower the signal;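 for AC50: reporter mRNA level measured by RT-PCR and capillary electrophoresis fluorescence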
In short: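 Cis-factorial assay: transfected HepG2 reporter library, 24 h dosing, mRNA readout via RT-PCR/CE; DMSO-referenced bidirectional analysis.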

[3] = ATG_Oct_MLP_CIS: Attagene CIS-FACTORIAL HepG2 Assay for human Octamer-Binding Transcription Factor (Oct) (AID 2282993); settings: HepG2 Attagene cis-factorial Oct reporter, mRNA; actives raise or lower the signal
In short: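 After 24 h compound exposure, transfected HepG2 cells were lysed for total RNA; reporter-specific cDNA was PCR-amplified, fluorescently labelled and sized by capillary electrophoresis. Bidirectional curve fitting used DMSO as baseline.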

[4] = BSK_3C_uPAR: BioMAP Diversity Plus: 3C Assay for Urokinase-type plasminogen activator receptor (uPAR) Biomarker Activity (AID 2282998); settings: BioMAP 3C HUVEC, uPAR biomarker ELISA; actives raise or lower the signal
In short: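 Values derive from bidirectional curve fitting relative to DMSO, which served as baseline of activity. uPAR was measured by ELISA in human umbilical vein endothelial primary cultures 24 h after compound addition.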

[5] = BSK_3C_VCAM1: BioMAP Diversity Plus: 3C Assay for Vascular cell adhesion molecule 1 (VCAM1) Biomarker Activity (AID 2282999); settings: BioMAP 3C HUVEC, VCAM1 ELISA, cytokine-stimulated; actives raise or lower the signal
In short: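 Endothelial cells from human umbilical vein are treated with test chemical. At 24 h, VCAM-1 is measured by ELISA, and responses in either direction are fitted relative to DMSO.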

[6] = BSK_4H_Eotaxin3: BioMAP Diversity Plus: 4H Assay for Eotaxin 3 Biomarker Activity (AID 2283000); settings: primary human endothelial cells (HUVEC); actives raise or lower the signal
In short: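 Readout is Eotaxin-3 (CCL26) level by ELISA in primary human umbilical vein endothelial cells harvested 24 h after chemical exposure; activity fitted in both directions against DMSO control.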

[7] = target: human Peroxisome Proliferator-activated Receptor alpha (PPARa), PPARA (gene 5465) (UniProt Q07869); assay: ATG_PPARa_TRANS: Attagene TRANS-FACTORIAL HepG2 Assay for human Peroxisome Proliferator-activated Receptor alpha (PPARa) (AID 2283001; active = hit-call score of the fitted dose curve at least 0.9, where 1 is the maximum)
In short: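 Reporter transcripts from GAL4-UAS units in transfected HepG2 were quantified 24 h after dosing. Detection used reverse transcription, PCR, fluorescent primer extension and capillary electrophoresis, with DMSO as baseline.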

[8] = read-out: Intercellular Adhesion Molecule 1 (ICAM1), ICAM1 (gene 3383); assay: BSK_3C_ICAM1: BioMAP Diversity Plus: 3C Assay for Intercellular Adhesion Molecule 1 (ICAM1) Biomarker Activity (AID 2283003); settings: primary human endothelial cells (HUVEC); actives raise or lower the signal
In short: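 Primary human umbilical vein endothelial cells in the BioMAP 3C system were exposed to chemicals for 24 h, then ICAM-1 was quantified by ELISA. Activity was fitted bidirectionally against the DMSO negative control baseline.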

[9] = target: Retinoic acid receptor alpha (Homo sapiens) (UniProt P10276); assay: ATG_RARa_TRANS: Attagene TRANS-FACTORIAL HepG2 Assay for human Retinoic Acid Receptor alpha (RARa) (AID 2283005; active = hit-call score of the fitted dose curve at least 0.9, where 1 is the maximum)
In short: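 Reporter transcripts, measured by RT-PCR with fluorescent labeling and capillary electrophoresis after 24 h dosing, reflect activity of an exogenous human RARa–GAL4 fusion in transiently transfected HepG2. Fitted for increase relative to DMSO.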

[10] = BSK_3C_Proliferation: Cell Proliferation Assessment in the BioMAP Diversity Plus: 3C Assay (AID 2283006); settings: primary human endothelial cells (HUVEC);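 for AC50: potency may reflect either rise or fall in cell number versus DMSO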
In short: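 Human umbilical vein endothelial cells were grown sub-confluent and exposed to chemical for 48 h, then fixed with 10% TCA and stained with 0.1% sulforhodamine B; absorbance at 560 nm gave relative cell number, fitted bidirectionally against DMSO baseline.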

[11] = target: Peroxisome proliferator-activated receptor gamma (Homo sapiens) (UniProt P37231); assay: ATG_PPARg_TRANS: Attagene TRANS-FACTORIAL HepG2 Assay for human Peroxisome Proliferator-activated Receptor-gamma (PPARg) (AID 2283007; active = hit-call score of the fitted dose curve at least 0.9, where 1 is the maximum)
In short: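 Liver-derived HepG2 cells expressing an exogenous NR-Gal4 chimera alongside GAL4-UAS reporter genes; 24 h exposure. Fluorescence of reporter RT-PCR products, separated by capillary electrophoresis, gives mRNA induction relative to DMSO.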

[12] = target: Nuclear receptor subfamily 1 group I member 2 (Homo sapiens) (UniProt O75469); assay: ATG_PXR_TRANS: Attagene TRANS-FACTORIAL HepG2 Assay for human Pregnane X Receptor (PXR) (AID 2283008; active = hit-call score of the fitted dose curve at least 0.9, where 1 is the maximum)
In short: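 Fluorescence intensity of FAM-labelled, HpaI-digested reporter amplicons, separated by capillary electrophoresis, quantifies induction. HepG2 cells with PXR-Gal4 trans-reporter system were exposed 24 h; DMSO defines baseline.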

[13] = target: human RAR-related Orphan Receptor beta (RORb), RORB (gene 6096) (UniProt Q92753); assay: ATG_RORb_TRANS: Attagene TRANS-FACTORIAL HepG2 Assay for human RAR-related Orphan Receptor beta (RORb) (AID 2283010; active = hit-call score of the fitted dose curve at least 0.9, where 1 is the maximum)
In short: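 HepG2 cells were transiently transfected with multiplexed GAL4-UAS reporter units expressing chimeric nuclear receptor–GAL4 proteins, then dosed for 24 h. Reporter mRNA was quantified by RT-PCR with fluorescent labelling and capillary electrophoresis; gain of signal was fitted relative to DMSO.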

[14] = target: human Peroxisome Proliferator-activated Receptor delta (PPARd), PPARD (gene 5467) (UniProt Q03181); assay: ATG_PPARd_TRANS: Attagene TRANS-FACTORIAL HepG2 Assay for human Peroxisome Proliferator-activated Receptor delta (PPARd) (AID 2283002; active = hit-call score of the fitted dose curve at least 0.9, where 1 is the maximum)
In short: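 Transient HepG2 transfection (multiple GAL4-UAS RTUs, chimeric receptor-Gal4); 24 h dosing; total RNA → oligo(dT) RT → PCR → 6-FAM primer extension → HpaI cut → CE. Positive direction vs DMSO.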

[15] = target: human RAR-related Orphan Receptor gamma (RORg), RORC (gene 6097) (UniProt P51449); assay: ATG_RORg_TRANS: Attagene TRANS-FACTORIAL HepG2 Assay for human RAR-related Orphan Receptor gamma (RORg) (AID 2283011; active = hit-call score of the fitted dose curve at least 0.9, where 1 is the maximum)
In short: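 Transient MRTU transfection of HepG2 (TRANS format, exogenous NR-Gal4 chimera). 24 h dosing. Total RNA → oligo(dT) RT → PCR → 6-FAM labelling → HpaI cut → CE. Gain vs DMSO.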

[16] = target: human Retinoic Acid Receptor beta (RARb), RARB (gene 5915) (UniProt P10826); assay: ATG_RARb_TRANS: Attagene TRANS-FACTORIAL HepG2 Assay for human Retinoic Acid Receptor beta (AID 2283004; active = hit-call score of the fitted dose curve at least 0.9, where 1 is the maximum)
In short: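 Readout is reporter mRNA induction: RNA reverse-transcribed, PCR-amplified, FAM-labelled, HpaI-cut and resolved by capillary electrophoresis. Transiently transfected HepG2 cells carrying exogenous NR–Gal4 chimeras were dosed for 24 h; activity fitted upward relative to DMSO.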

[17] = target: human Retinoic Acid Receptor gamma (RARg), RARG (gene 5916) (UniProt P13631); assay: ATG_RARg_TRANS: Attagene TRANS-FACTORIAL HepG2 Assay for human Retinoic Acid Receptor gamma (RARg) (AID 2283009; active = hit-call score of the fitted dose curve at least 0.9, where 1 is the maximum)
In short: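 HepG2 cells transiently transfected with multiplexed reporter units expressing chimeric RARg-GAL4 and GAL4-UAS-driven reporters; 24 h compound exposure. Reporter mRNA quantified by RT-PCR with fluorescent labelling and capillary electrophoresis; gain-of-signal fitted relative to DMSO baseline.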

Measured: AC50

Sequence of Myc proto-oncogene protein (Homo sapiens) (P01106 whole entry, looked up): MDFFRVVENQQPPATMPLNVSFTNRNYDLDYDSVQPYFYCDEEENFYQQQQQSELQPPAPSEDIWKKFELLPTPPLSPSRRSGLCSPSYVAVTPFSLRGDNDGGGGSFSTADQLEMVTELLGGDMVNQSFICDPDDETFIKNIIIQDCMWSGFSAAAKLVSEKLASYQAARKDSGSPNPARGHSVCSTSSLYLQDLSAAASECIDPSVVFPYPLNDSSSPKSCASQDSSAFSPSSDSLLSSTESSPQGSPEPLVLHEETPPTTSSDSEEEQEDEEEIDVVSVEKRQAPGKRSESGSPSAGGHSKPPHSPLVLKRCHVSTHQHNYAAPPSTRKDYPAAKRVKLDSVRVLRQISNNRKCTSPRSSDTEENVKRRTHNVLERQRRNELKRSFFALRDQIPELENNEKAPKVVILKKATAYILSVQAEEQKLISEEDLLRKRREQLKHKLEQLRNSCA
Sequence of Peroxisome proliferator-activated receptor gamma (Homo sapiens) (P37231 whole entry, looked up, the tested form may be a part): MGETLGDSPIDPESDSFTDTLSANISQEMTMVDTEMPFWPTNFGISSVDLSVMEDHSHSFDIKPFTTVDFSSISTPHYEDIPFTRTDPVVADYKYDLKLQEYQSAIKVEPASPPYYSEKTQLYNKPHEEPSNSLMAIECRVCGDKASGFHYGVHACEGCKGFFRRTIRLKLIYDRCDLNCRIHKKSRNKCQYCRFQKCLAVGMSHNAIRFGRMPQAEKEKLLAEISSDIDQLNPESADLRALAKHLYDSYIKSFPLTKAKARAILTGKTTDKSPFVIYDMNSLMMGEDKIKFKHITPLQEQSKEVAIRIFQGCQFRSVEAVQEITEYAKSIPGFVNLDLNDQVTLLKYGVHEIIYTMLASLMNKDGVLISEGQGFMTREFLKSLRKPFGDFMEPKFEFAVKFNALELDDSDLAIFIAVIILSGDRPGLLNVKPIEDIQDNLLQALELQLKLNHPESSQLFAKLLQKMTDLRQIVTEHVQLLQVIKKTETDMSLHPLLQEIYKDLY
Sequence of Retinoic acid receptor alpha (Homo sapiens) (P10276 whole entry, looked up, the tested form may be a part): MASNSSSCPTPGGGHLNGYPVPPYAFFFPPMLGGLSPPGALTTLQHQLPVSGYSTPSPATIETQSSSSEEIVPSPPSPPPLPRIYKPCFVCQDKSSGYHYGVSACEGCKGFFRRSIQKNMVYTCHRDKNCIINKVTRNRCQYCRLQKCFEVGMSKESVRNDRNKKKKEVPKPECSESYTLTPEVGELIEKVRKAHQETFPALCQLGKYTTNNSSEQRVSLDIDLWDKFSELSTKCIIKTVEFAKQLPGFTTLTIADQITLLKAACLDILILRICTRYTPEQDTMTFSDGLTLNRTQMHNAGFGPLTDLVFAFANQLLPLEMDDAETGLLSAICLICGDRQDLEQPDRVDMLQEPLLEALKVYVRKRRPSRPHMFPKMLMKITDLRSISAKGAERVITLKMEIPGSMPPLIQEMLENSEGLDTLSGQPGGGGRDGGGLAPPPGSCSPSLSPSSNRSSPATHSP
Sequence of human Retinoic Acid Receptor beta (RARb), RARB (gene 5915) (P10826 whole entry, looked up, the tested form may be a part): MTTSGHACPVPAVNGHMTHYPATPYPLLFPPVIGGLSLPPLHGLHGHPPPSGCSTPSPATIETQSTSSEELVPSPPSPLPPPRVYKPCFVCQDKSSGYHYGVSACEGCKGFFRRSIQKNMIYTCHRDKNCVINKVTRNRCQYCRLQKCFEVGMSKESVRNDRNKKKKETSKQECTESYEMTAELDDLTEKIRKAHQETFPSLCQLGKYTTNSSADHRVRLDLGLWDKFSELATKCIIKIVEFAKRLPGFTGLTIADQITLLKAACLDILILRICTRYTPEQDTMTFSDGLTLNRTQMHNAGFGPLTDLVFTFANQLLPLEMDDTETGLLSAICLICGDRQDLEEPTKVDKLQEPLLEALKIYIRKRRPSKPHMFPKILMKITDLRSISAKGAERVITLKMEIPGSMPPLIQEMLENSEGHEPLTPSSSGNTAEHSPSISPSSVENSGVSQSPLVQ
Sequence of human Peroxisome Proliferator-activated Receptor alpha (PPARa), PPARA (gene 5465) (Q07869 whole entry, looked up, the tested form may be a part): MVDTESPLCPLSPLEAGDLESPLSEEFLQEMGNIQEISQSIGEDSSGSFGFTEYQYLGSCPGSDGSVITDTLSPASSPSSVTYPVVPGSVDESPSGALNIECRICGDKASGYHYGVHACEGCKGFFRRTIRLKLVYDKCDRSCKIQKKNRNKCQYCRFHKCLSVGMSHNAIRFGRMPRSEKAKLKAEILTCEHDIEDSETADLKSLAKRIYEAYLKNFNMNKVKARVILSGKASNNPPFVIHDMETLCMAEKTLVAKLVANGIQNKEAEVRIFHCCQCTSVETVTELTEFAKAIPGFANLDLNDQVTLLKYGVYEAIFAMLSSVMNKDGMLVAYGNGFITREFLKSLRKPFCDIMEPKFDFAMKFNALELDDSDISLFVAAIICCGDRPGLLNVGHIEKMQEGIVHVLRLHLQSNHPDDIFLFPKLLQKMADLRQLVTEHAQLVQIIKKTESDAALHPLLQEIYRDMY
Sequence of human RAR-related Orphan Receptor beta (RORb), RORB (gene 6096) (Q92753 whole entry, looked up, the tested form may be a part): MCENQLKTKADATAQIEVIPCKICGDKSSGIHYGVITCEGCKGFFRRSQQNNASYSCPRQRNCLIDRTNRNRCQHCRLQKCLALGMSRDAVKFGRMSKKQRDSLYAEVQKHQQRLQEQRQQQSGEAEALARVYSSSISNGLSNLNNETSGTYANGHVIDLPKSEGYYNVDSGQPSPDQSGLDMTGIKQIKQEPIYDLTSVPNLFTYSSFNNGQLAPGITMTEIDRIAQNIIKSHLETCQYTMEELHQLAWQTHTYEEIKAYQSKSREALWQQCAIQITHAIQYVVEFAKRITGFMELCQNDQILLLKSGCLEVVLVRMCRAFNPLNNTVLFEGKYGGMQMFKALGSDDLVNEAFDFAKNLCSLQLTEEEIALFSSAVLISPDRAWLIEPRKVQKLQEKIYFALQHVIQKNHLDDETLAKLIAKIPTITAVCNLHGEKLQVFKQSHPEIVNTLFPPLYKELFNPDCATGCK
Sequence of human Retinoic Acid Receptor gamma (RARg), RARG (gene 5916) (P13631 whole entry, looked up, the tested form may be a part): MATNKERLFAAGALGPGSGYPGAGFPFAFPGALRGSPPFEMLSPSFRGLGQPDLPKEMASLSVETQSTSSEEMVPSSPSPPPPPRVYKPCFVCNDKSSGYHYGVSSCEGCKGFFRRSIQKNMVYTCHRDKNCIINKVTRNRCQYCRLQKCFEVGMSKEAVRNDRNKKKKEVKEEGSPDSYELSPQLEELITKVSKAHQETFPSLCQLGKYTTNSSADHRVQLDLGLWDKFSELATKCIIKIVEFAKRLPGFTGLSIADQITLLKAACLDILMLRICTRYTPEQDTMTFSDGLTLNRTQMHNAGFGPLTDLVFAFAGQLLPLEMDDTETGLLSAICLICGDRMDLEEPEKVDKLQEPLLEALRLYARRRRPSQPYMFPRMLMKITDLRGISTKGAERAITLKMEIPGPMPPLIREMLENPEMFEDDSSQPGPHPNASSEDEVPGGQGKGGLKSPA
Sequence of human RAR-related Orphan Receptor gamma (RORg), RORC (gene 6097) (P51449 whole entry, looked up, the tested form may be a part): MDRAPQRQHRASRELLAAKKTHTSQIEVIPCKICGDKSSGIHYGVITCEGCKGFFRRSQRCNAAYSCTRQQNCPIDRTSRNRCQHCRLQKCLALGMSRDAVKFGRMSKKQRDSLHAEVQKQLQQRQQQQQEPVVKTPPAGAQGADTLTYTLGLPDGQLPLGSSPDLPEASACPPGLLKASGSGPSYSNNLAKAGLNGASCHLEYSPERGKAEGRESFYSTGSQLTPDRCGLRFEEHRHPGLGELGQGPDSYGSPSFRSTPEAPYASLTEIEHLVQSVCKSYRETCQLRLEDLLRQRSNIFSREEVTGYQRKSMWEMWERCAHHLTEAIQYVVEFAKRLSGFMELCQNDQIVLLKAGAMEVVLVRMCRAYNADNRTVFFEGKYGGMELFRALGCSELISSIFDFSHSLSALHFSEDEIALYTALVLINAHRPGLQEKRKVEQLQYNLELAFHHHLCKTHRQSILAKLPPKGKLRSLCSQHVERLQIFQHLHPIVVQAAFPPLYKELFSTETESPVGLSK
Sequence of Nuclear receptor subfamily 1 group I member 2 (Homo sapiens) (O75469 whole entry, looked up, the tested form may be a part): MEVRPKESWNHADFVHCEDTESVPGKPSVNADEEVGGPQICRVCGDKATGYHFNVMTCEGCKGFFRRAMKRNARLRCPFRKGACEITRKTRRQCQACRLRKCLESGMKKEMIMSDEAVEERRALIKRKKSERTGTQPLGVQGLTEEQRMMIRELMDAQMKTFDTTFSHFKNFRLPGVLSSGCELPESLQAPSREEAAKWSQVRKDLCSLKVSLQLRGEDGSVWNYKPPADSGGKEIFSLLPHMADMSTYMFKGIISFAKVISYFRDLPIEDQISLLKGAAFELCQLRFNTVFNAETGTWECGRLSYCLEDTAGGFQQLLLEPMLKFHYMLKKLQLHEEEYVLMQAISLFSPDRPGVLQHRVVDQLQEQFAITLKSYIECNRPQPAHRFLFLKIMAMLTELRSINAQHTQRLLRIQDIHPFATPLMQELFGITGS
Sequence of human Peroxisome Proliferator-activated Receptor delta (PPARd), PPARD (gene 5467) (Q03181 whole entry, looked up, the tested form may be a part): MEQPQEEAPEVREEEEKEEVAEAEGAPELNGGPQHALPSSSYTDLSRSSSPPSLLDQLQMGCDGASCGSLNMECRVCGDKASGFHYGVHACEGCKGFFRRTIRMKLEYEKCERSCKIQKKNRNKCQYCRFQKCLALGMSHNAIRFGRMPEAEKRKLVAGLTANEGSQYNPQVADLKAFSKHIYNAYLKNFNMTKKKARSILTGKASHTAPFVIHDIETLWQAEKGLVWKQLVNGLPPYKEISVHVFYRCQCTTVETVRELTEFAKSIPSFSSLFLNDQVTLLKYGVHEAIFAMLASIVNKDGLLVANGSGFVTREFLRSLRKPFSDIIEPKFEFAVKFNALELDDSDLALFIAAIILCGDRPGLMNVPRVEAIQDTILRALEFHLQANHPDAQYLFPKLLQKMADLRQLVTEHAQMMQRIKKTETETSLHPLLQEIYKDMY

C=CC(Cl)CCl (stereo unspecified)
active: [2] 20.2 µM | [12] 27.2 µM
not listed: [14] | [15] | [16] | [17]
inactive: all other assays above

O=C/C(Cl)=C(/Cl)C(=O)O
inactive: [1] | [7] | [14] | [12] | [13] | [15]
active: [2] 26.1 µM | [3] 144 µM | [11] 46.7 µM

O=C(N[C@H]1CN2CCC1CC2)c1ccc2c(c1)OCCO2
not listed: [7] | [9] | [13]
inactive: all other assays above

CN(C1CCCCC1)C1CCCCC1
inactive: [1] | [3] | [16] | [9] | [11] | [12]
active: [2] 61.1 µM

OC(Cc1ccccc1Cl)(Cn1[nH]cnc1=S)C1(Cl)CC1 (stereo unspecified)
inactive: [1] | [3] | [5] | [14] | [8] | [13]
active: [2] 12.1 µM | [4] 20 µM | [6] 20 µM | [10] 30.7 µM | [11] 59.8 µM | [12] 17.7 µM

O=[N+]([O-])c1c2ccccc2cc2ccccc12
active: [2] 5 µM | [11] 1.27 µM | [12] 4.7 µM
inactive: [1] | [3] | [16] | [9] | [13]

O=[N+]([O-])c1ccc(Cl)c([N+](=O)[O-])c1
inactive: [2] | [3] | [13] | [15]
active: [1] 3.71 µM

CCOCn1c(-c2ccc(Cl)cc2)c(C#N)c(Br)c1C(F)(F)F
active: [1] 150 µM | [3] 1.92 µM | [11] 4.71 µM | [12] 0.561 µM
inactive: [2] | [7] | [14] | [9]

BrCC(Br)c1ccccc1 (stereo unspecified)
inactive: [1] | [2] | [3] | [7] | [11] | [13] | [15]

OC[P+](CO)(CO)CO
active: [2] 30.2 µM and 26.4 µM
inactive: [1] | [3] | [7] | [14] | [16] | [11]

CC(C)(C)c1ccc(CCOc2ncnc3ccccc23)cc1
inactive: [1] | [2] | [3] | [7] | [12]

CN(C)[C@@H]1C(=O)C(C(N)=O)=C(O)[C@@]2(O)C(=O)C3=C(O)c4c(O)ccc(Cl)c4[C@@](C)(O)[C@H]3C[C@@H]12
inactive: [1] | [3] | [7] | [14] | [17] | [15]
active: [2] 20.3 µM

O=C(CCl)Nc1ccccc1
active: [2] 2.21 µM | [3] 8.75 µM | [11] 2.7 µM
inactive: [1] | [14] | [12]

CC1CC(=O)O1 (stereo unspecified)
inactive: [1] | [2] | [3] | [14] | [11] | [12] | [15]

C[N+](C)(C)Cc1ccccc1
inactive: [1] | [2] | [3] | [7] | [11] | [12]

NNCCO
inactive: [1] | [2] | [3] | [12] | [15]

Nc1c(Oc2ccccc2)cc(O)c2c1C(=O)c1ccccc1C2=O
active: [2] 2.25 µM | [6] 10 µM | [11] 6.44 µM | [12] 3.13 µM
not listed: [7] | [17]
inactive: all other assays above

CCCCN(CCCC)C(=S)S
active: [2] 23.5 µM | [11] 5.99 µM | [12] 5.69 µM
inactive: [1] | [3] | [15]

CC[N+](CC)(CC)CC
inactive: [1] | [2] | [3] | [7] | [11] | [12]

ClCc1ccccc1Cl
active: [2] 12.4 µM | [3] 74.7 µM
inactive: [1] | [11] | [13] | [15]

C=CCOC(F)(C(F)(F)F)C(F)(F)F
inactive: [1] | [2] | [3] | [14] | [11]

C=CCCl
inactive: [1] | [2] | [3] | [14] | [9] | [11] | [12] | [17] | [15]

O=c1[nH]c(=O)n(Cl)c(=O)n1Cl
inactive: [1] | [2] | [3] | [7] | [11] | [12] | [13] | [15]

Source: PubChem BioAssay (EPA / NIEHS)
